Records with an inconclusive call do not appear. A call without a number means that no potency is given here. Calls of active or inactive are those of the source. Calls follow the shape of the dose curve; as a rule, active = well fitted curve in the direction sought with a large enough effect; inconclusive = small, poorly fitted or top-dose-only effect, or another doubt; inactive = no such curve, though single readings can be large or run the other way.
molecular target: Microtubule-associated protein tau (Homo sapiens) (UniProt P10636); assay: Confirmation Concentration-Response Assay for Inhibitors of Tau Fibril Formation, Fluorescence Polarization; conditions: recombinant tau K18 P301L (four-repeat tau fragment) heparin fibrillization, Alexa594 FP; series mostly up to 57.1 µM
Source text: NIH Molecular Libraries Probe Production Network [MLPCN] NIH Chemical Genomics Center [NCGC] MLPCN Grant: X01 MH083262-01 Assay Provider: Carlo Ballatore, University of Pennsylvania NCGC Assay Overview: The microtubule-associated protein tau is an abundant protein in the axons of neurons that stabilizes microtubules. With its ability to modulate microtubule dynamics, tau contributes directly or indirectly, to key structural and regulatory cellular functions. Particularly important is the influence tau exerts on axonal transport, which allows signaling molecules, trophic factors and other essential cellular constituents to travel along the axons. Under pathological conditions, tau becomes sequestered into insoluble aggregates called neurofibrillary tangles. This phenomenon is believed to have pathological consequences by promoting axonal transport deficits that ultimately lead to synaptic dysfunction and neuronal loss. To identify inhibitors of tau aggregation, a heparin-induced tau fibril formation assay was used that employed a recombinantly expressed fragment of tau, K18 (Q242-E372), bearing a P301L mutation (Gustke et al. 1994; Hong et al. 1998). […] Gustke, N., B. Trinczek, et al. (1994). "Domains of tau protein and interactions with microtubules." Biochemistry 33(32): 9511-22. Hong, M., V. Zhukareva, et al. (1998). "Mutation-specific functional impairments in distinct tau isoforms of hereditary FTDP-17." Science 282(5395): 1914-7. Li, W. and V. M. Lee (2006). "Characterization of two VQIXXK motifs for tau fibrillization in vitro." Biochemistry 45(51): 15692-701. von Bergen, M., S. Barghorn, et al. (2001). "Mutations of tau protein in frontotemporal dementia promote aggregation of paired helical filaments by enhancing local beta-structure." J Biol Chem 276(51): 48165-74.
For screening, 2 uL/well human K18 P301L (15 uM unlabeled and 0.24 uM Alexa 594-labeled tau final concentrations) in reagent buffer (100 mM sodium acetate pH 7) was dispensed into black solid 1536-well plates (Grenier) using a solenoid-based dispenser. Following transfer of 23 nL compound or DMSO vehicle by a pin tool, 2 uL/well heparin (20 uM final concentration) in reagent buffer was added and the plate centrifuged 15 s at 1000 RPM. Plates were incubated 6 hr at 37 C and then 1 uL/well ThT (30 uM final concentration) was added. After a 1 hr ambient incubation, the plates were read by an Envision (Perkin Elmer) to monitor Alexa 594 FP (555 nm excitation and 632 nm emission). Keywords: NIH Roadmap, MLPCN, MLI, MLSMR, NCGC, qHTS, tau, tauopathies, Alzheimer's disease, fibril, neurodegeneration, aggregation

Sequence of Microtubule-associated protein tau (Homo sapiens) (P10636 561-689 P618L limits assumed): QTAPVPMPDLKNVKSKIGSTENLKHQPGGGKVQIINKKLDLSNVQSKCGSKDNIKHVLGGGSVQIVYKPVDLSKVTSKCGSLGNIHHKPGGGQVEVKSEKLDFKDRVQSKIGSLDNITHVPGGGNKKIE

Structure (SMILES)	Potency
O=C(Cc1ccccc1)Nc1sc2c(c1C(=O)Nc1ccc(Br)cc1)CCCC2	inactive
Cn1cc(Cl)c(C(=O)Nc2cccc(Cl)c2Cl)n1	inactive
Cc1[nH]c(=O)c(C#N)cc1-c1ccncc1	inactive
COc1ccc2c(c1)c(CC(=O)Nc1ccc(C(C)=O)cc1)c(C)n2C(=O)c1ccc(Cl)cc1	inactive
Cc1ccc(NC(=O)c2c(NC(=O)Cc3ccccc3)sc3c2CCCC3)cc1	inactive
CN1CCc2sc(NC(=O)Cc3ccccc3)c(C(=O)Nc3ccc(Cl)cc3)c2C1	inactive
O=C(Nc1nc2ccc(S(=O)(=O)N3CCCC3)cc2s1)c1ccc(F)cc1	inactive
COC(=O)C1CCc2sc(NC(=O)Cc3ccccc3)c(C(=O)Nc3ccc(Cl)cc3)c21 (stereo not given)	inactive
O=C(NCc1cccnc1)C1CCN(S(=O)(=O)c2cccs2)CC1	inactive
O=C(Nc1ccccc1)Nc1ccccc1	inactive
CCOC(=O)c1nn(-c2cccc(C(F)(F)F)c2)c(=O)c2c(N)scc12	inactive
COc1cccc(/C=C2/SC(=S)N(CC(=O)Nc3nnc(C)s3)C2=O)c1	inactive
CCOC(=O)c1nn(-c2ccccc2F)c(=O)c2c(N)scc12	inactive
O=S(=O)(c1ccc2nc(-c3ccco3)c(-c3ccco3)nc2c1)N1CCOCC1	7.94 µM (active)
CCOC(=O)c1nn(-c2ccc(C)c(C)c2)c(=O)c2c(N)scc12	inactive
O=C(Cc1ccccc1)Nc1sc2c(c1C(=O)Nc1cccc(Cl)c1)CCCC2	inactive
Cc1cc2c(N)cccc2nn1	39.8 µM (active)
CCOC(=O)c1nn(-c2ccccc2)c(=O)c(C#N)c1C	inactive
COC(=O)c1c(NC(=O)C(C)(C)C)sc2c1C(C(=O)OC)CC2 (stereo not given)	inactive
CCOC(=O)c1c(N)sc2c1CN(C)CC2	inactive

Structure (SMILES)	Potency
S=C1Cc2ccccc2N1	inactive
Cc1ccc(NC(=O)N2CCN(c3ccccn3)CC2)cc1	inactive
CCOC(=O)c1nn(-c2ccccc2)c(=O)c2c(N)sc(C)c12	inactive
CC(C)(C)c1ccc(NC(=O)N2CCN(c3ccc([N+](=O)[O-])cn3)CC2)cc1	inactive
Cc1nc2ccccc2oc1=O	inactive
Cn1[nH]c(CSc2ccc(Cl)cc2)cc1=O	inactive
O=C(Nc1cccc(-c2nc3ccccc3o2)c1)c1cc([N+](=O)[O-])ccc1N1CCOCC1	inactive
COc1c(Cl)cccc1NC(=O)c1c(NC(=O)Cc2ccccc2)sc2c1CCCC2	inactive
O=C(Nc1nnc(S(=O)(=O)Nc2ccccc2)s1)C1CCCCC1	inactive
O=C(NCCCO)Nc1ccc2nc(-c3ccco3)c(-c3ccco3)nc2c1	7.94 µM (active)
COC(=O)c1c(N)sc2c1C(C(=O)OC)CC2 (stereo not given)	inactive
CCOC(=O)c1nn(-c2ccccc2)c(=O)c2c(NC(=O)c3ccccc3)scc12	inactive
CC(C)c1ccc(NS(=O)(=O)c2ccc3[nH]cc(C(=O)NCCc4ccccc4)c(=O)c3c2)cc1	inactive
O=C(CSc1nc2scc(-c3ccco3)c2c(=O)n1-c1ccccc1)N1CCOCC1	inactive
COc1ccc(NC(=O)C2CCN(S(=O)(=O)c3c(C)noc3/C=C/c3cccs3)CC2)cc1Cl	inactive
Nc1scc2c(C(=O)O)nn(-c3ccccc3)c(=O)c12	7.08 µM (active)
O=S(=O)(c1ccc(NC(=S)N/N=C/c2ccc(N3CCOCC3)cc2)cc1)N1CCOCC1	inactive
CCN(CC)S(=O)(=O)c1cccc(NC(=O)Nc2cccc(C(F)(F)F)c2)c1	2.82 µM (active)
Cn1sc(NC(=O)c2ccccc2)nc1=O	inactive
NC[C@@H](O)c1ccc(O)c(O)c1	inactive

Source: PubChem BioAssay AID1559 (National Center for Advancing Translational Sciences (NCATS), 2009)
